Assay outcomes as filed in PubChem.
Rows were chosen to be rich in hits. Some 27% of all compounds tested hit in one or more screens of this group.
CYP2C9 inh: inhibitors of human CYP2C9 | CYP2C9 Supersomes, luciferin-H conversion, luminescence | P11712 | inhibition, % at 5 µM | 96,000 compounds, 20% hits;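 active = blocking of liver enzyme CYP2C9 beyond about 50% at 5 µM, limit read from the data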
CYP2C19 inhib: human CYP2C19 inhibition; AID 778; 96,000 compounds, 21% hits; inhibition, % at 5 µM; CYP2C19 Supersomes, luciferin-H EGE luminescence, 30 min; P33261;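 active = CYP2C19 inhibition above a set limit at 5 µM in the primary screen, cut at about 50% in these data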
Target sequence (P33261 whole entry, looked up): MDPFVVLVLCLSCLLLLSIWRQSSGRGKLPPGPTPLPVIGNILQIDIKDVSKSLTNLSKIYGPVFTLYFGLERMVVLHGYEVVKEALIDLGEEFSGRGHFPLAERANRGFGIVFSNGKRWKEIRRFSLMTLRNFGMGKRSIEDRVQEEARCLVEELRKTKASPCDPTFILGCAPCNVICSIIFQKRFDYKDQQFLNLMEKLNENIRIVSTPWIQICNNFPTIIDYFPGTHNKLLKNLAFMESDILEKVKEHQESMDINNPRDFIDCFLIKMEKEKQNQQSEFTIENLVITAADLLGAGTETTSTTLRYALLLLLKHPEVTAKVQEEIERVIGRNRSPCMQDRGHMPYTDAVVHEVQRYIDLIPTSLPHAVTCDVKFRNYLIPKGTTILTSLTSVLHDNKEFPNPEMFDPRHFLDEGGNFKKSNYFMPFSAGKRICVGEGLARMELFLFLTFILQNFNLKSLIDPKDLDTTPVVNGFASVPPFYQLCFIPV
CYP2C9 activ: CYP2C9 (human) activation. recombinant CYP2C9, luciferin-H conversion, luminescence; stronger effect = higher value; factor 1 = untreated enzyme, 0 = blocked. activation factor at 5 µM. P11712. 96,000 compounds, 1.4% hits;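 active = activation factor of 2 or more for CYP2C9 at a 5 µM dose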
EphB4 ephrin blk: blocks human EphB4 binding to ephrin-B2. AID 720. P54760. 97,000 compounds, 0.15% hits. inhibition, % at 7 µM. EphB4 LBD / TNYL-RAW-Alexa532 peptide, fluorescence polarization;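 active = inhibition above the screen-wide mean inhibition plus 3 SD, cut at about 15% in these data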
CYP2C19 activ: increases human CYP2C19 enzyme activity; activation factor at 5 µM; P33261; recombinant CYP2C19, luciferin-H EGE luminescence; stronger effect = higher value; 0 = fully inhibited enzyme, 1 = untreated enzyme; AID 1025; 96,000 tested, under 10 active;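 active = activation factor of at least 2 at 5 µM in the primary screen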
A number is an active result; - = inactive; . = no result given.

SMILES | CYP2C9 inh | CYP2C19 inhib | CYP2C9 activ | EphB4 ephrin blk | CYP2C19 activ
Cn1cnnc1SCCC(=O)Nc1ccccc1 | - | - | - | - | -
CC(=O)Oc1ccc2ccccc2c1C(NC(=O)Cc1ccccc1)c1ccccc1Cl (stereo unspecified) | - | 63.1 | - | - | -
Cn1cc(CNC(=O)C2CCCCC2)cn1 | - | - | - | - | -
COc1ccc(C(=O)N2CCN(c3cccc(Cl)c3)CC2)c(OC)c1 | 69 | 87 | - | - | -
Cc1ccnc(-n2c(CCN3C(=O)c4ccccc4C3=O)nc3ccccc3c2=O)c1 | 69 | 60 | - | - | -
Nc1c(C(=O)OCC2CCCO2)c2nc3ccccc3nc2n1C1CCCC1 (stereo unspecified) | 55 | - | - | - | -
Cc1cccc(N2CCN(C(=O)c3ccc4ncsc4c3)CC2)c1C | - | 66.1 | - | - | -
Cc1ccc(NC(=O)C2COc3ccccc3O2)nc1 (stereo unspecified) | - | 90 | - | - | -
COC(=O)c1ccsc1NC(=O)C1=COCCO1 | - | - | - | - | -
CN=C(NC#N)SCC(=O)c1ccc(Cl)cc1Cl | 96 | 82 | - | - | -
COC(=O)c1ccccc1NC(=O)CN(C)S(=O)(=O)c1ccc(OC)cc1 | - | 72 | - | - | -
O=C(Nc1ccccc1F)c1ccc(-n2cncn2)nc1 | 69 | 97 | - | - | -
Cc1ccc(Cl)cc1NC(=O)c1cccc(OC(F)F)c1 | - | 55.2 | - | - | -
COc1ccc2ccccc2c1C1CC(=O)N2CN(C3CCCCC3)CSC2=C1C#N (stereo unspecified) | 90 | 55 | - | - | -
CN(C)c1ccc(/C=N/NC(=O)CN(c2cccc(Cl)c2)S(C)(=O)=O)cc1Br | 51 | - | - | - | -
CCN1C(=O)c2ccccc2S(=O)c2ccc(C(=O)NCc3ccccn3)cc21 (stereo unspecified) | - | - | - | . | -
CCOC(=O)c1cccc(NC(=O)CS(=O)(=O)Cc2nc(-c3cccc(OC)c3)oc2C)c1 | 75.8 | - | - | . | -
O=C(COc1ccc2ccccc2c1)NCC(=O)N/N=C/c1ccco1 | - | - | - | - | -
CC1CC(C)CN(CCCNC(=O)COc2cc(=O)n(C)c3ccccc23)C1 (stereo unspecified) | . | . | . | - | .
CCC(C(=O)NC1CCCC1)N(Cc1ccc2c(c1)OCO2)C(=O)c1snc(C(N)=O)c1N (stereo unspecified) | - | 92.5 | - | - | -
C=CCc1cccc(/C=N/n2cnnc2)c1O | - | 66 | - | - | -
COc1ccc(S(=O)(=O)NCCc2ccc(F)cc2)cc1 | - | 99.5 | - | - | -
CCOc1ccc(NC(=O)CCN2CCN(S(=O)(=O)c3ccc(OC)cc3)CC2)cc1 | 53.2 | - | - | - | -
Cc1ccc(N/C=C/C(=O)c2ccc(C)cc2)cc1 | - | - | - | - | -
O=C(c1ccc(CN2CCOCC2)cc1)N1CCC(Cc2ccccc2)CC1 | 71 | 66 | - | - | -
SMILES | CYP2C9 inh | CYP2C19 inhib | CYP2C9 activ | EphB4 ephrin blk | CYP2C19 activ
Cc1ccc(C)c(S(=O)(=O)NCc2ccc(C(=O)NCc3ccco3)cc2)c1 | . | . | . | - | .
Cc1ccc(C2=N/C(=C\c3cccs3)C(=O)N2Nc2ccccc2)cc1 | - | - | - | - | -
CS(=O)(=O)N1CCC(C(=O)NCCN2CCN(Cc3ccccc3)CC2)CC1 | - | - | - | . | -
CC(O)c1cccc(NC(=O)CCC(=O)O)c1 (stereo unspecified) | - | - | - | 19.3 | -
Cc1ccccc1OCC(=O)Nc1cccc2nsnc12 | . | . | . | - | .
Cc1nc([N+](=O)[O-])c(N2CCN(C)CC2)n1Cc1ccccc1 | - | - | - | - | -
CC(C)c1ccc(NC(=O)CCNS(=O)(=O)c2cccc3nonc23)cc1 | . | . | . | - | .
COc1ccc(C2=NCC(CSc3nnc(-c4ccc5c(c4)OCO5)o3)S2)cc1 (stereo unspecified) | - | - | - | - | -
Cc1noc(C)c1COc1cccc(C(=O)OCCOc2ccc(F)cc2)c1 | 88.7 | 98.3 | - | - | -
Cc1sc(NC(=O)C2CCCO2)c(C#N)c1C (stereo unspecified) | - | - | - | . | -
COc1cc2c3nnc(-c4ccc(F)cc4)c-3cn(Cc3ccc(F)cc3)c2cc1OC | 77 | - | - | - | -
CCC(Sc1nnnn1-c1ccccc1)C(=O)Nc1nc2ccccc2s1 (stereo unspecified) | . | . | . | - | .
Cc1ccc2nc(NCCCO)nc(-c3ccccc3)c2c1 | - | - | - | - | -
COc1cccc(-c2nn3c(-c4cc(C)[nH]n4)nnc3s2)c1 | - | - | - | - | -
COc1ccc(C(=O)COC(=O)c2ccc(NC(=O)c3ccccc3)cc2)cc1 | - | - | - | - | -
NC(=O)CSc1nnc(Cn2c(=O)sc3ccccc32)n1-c1cccc(Cl)c1 | - | - | - | - | -
Cc1ccc(-c2nc(CS(=O)(=O)CC(=O)N3CCc4ccccc4C3)c(C)o2)cc1 | 72 | - | - | . | -
CC12CC(NC(=O)N1c1cccc(C(=O)N3CCN(c4ccccc4)CC3)c1)c1ccccc1O2 (stereo unspecified) | 53 | 58 | - | - | -
Cc1cccc(-c2cc3nc4c(c(N5CCC6(CC5)OCCO6)n3n2)CCCC4)c1 | . | . | . | - | .
CCSC1(SCC)N=C(N)C2(C#N)C(c3ccccc3)NC(C)=C(C)C12C#N (stereo unspecified) | - | - | - | - | -
O=C(NCCc1csc(-c2cccnc2)n1)c1ccco1 | - | - | - | - | -
CCS(=O)(=O)n1nc(-c2ccc(Cl)cc2)nc1N | - | 53 | - | . | -
CCCCOC(=O)C(C)Nc1n[nH]c(=S)[nH]c1=O (stereo unspecified) | 79.4 | - | - | - | -
O=C(CCCn1c(=S)[nH]c2cc3c(cc2c1=O)OCO3)N1CCN(c2ncccn2)CC1 | 50 | - | - | - | -
COC(=O)c1ccccc1NC(=O)CSc1nnnn1-c1ccc(C)cc1C | - | - | - | - | -
SMILES | CYP2C9 inh | CYP2C19 inhib | CYP2C9 activ | EphB4 ephrin blk | CYP2C19 activ
CC(C)(C)C1CCC(=NNc2ncc(C(F)(F)F)cc2Cl)CC1 (stereo unspecified) | - | - | - | - | -
O=C(c1ccco1)N(Cc1cc2ccccc2[nH]c1=O)CC1CCCO1 (stereo unspecified) | - | - | - | - | -
COc1ccc(-c2cn3c(C)c(C(=O)NCc4ccc5c(c4)OCO5)sc3n2)cc1 | . | . | . | - | .
COc1ccccc1CCn1cnc2c3cc(C)ccc3n(C)c2c1=O | 70.9 | 93.3 | - | - | -
Cc1onc(-c2ccccc2Cl)c1C(=O)N1CCN(C/C=C/c2ccccc2)CC1 | - | - | - | . | -
COc1ccc(N(CC(=O)Nc2ccc(C)cn2)S(=O)(=O)c2c(C)noc2C)cc1 | 70 | 73 | - | - | -
N#C/C(=C/c1ccc2c(c1)OCO2)C(=O)NCCc1c[nH]c2ccccc12 | - | - | - | - | -
Cc1ccc(NC(=O)CN(c2ccc3c(c2)OCO3)S(=O)(=O)c2c(C)n[nH]c2C)cc1 | . | . | . | - | .
O=[N+]([O-])c1cc(C(F)(F)F)ccc1Sc1ccc2ccccc2n1 | - | - | - | - | -
COc1ccc(C(=O)COc2ccc(NC(C)=O)cc2)cc1 | - | - | - | - | -
